Values joined by “and” are separate entries in the source; they are usually repeats but may differ in a detail not shown here. Identical values can stand only once. Results filed as inconclusive are left out. More than one record can exist for a structure, and the calls need not agree. Active and inactive are the calls of the source. Rule for the calls, unless noted: active = hit-call score of the fitted dose curve at least 0.9, where 1 is the maximum; inactive = score below 0.9.
What was measured:
[1] = target: Estrogen receptor (Homo sapiens) (UniProt P03372); experiment: CCTE_Deisenroth_AIME_384WELL_LUC_Active: CCTE's 384-well Estrogen Receptor Transactivation Assay with AIME metabolic competence (ERTA luciferase; metabolism positive), Deisenroth Lab (AID 2284030; active = hit-call score of the fitted dose curve at least 0.9, where 1 is the maximum)
Outline: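 Estrogenic luciferase signal in VM7Luc4E2 cells is measured at 24 hour, after chemicals have been preconditioned 2 hours with PB/BNF-induced rat hepatic S9 in alginate. Gain of signal is fitted relative to 17beta-estradiol, across 0.002 - 200 uM.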

[2] = CCTE_Deisenroth_AIME_384WELL_CTox_Active: Cytotoxicity Assessment (CTOX) in CCTE's 384-well Estrogen Receptor Transactivation Assay with AIME metabolic competence (metabolism positive), Deisenroth Lab (AID 2284037; active = hit-call score of the fitted dose curve at least 0.9, where 1 is the maximum;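 note: chemicals first conditioned 2 h by alginate-bound induced rat liver S9 before cells; activity means signal loss indicating cell death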)
Outline: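 Chemicals pre-incubated 2 hours with alginate-immobilised phenobarbital/beta-naphthoflavone-induced male Sprague Dawley rat liver S9, then conditioned medium applied 24 hour to VM7Luc4E2 cells. Viability by fluorogenic protease substrate; 10-point series 0.002 - 200 uM.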

[3] = target: Estrogen receptor (Homo sapiens) (UniProt P03372); experiment: CCTE_Deisenroth_AIME_384WELL_LUC_Inactive: CCTE's 384-well Estrogen Receptor Transactivation Assay without AIME metabolic competence (ERTA luciferase; metabolism negative), Deisenroth Lab (AID 2284038; active = hit-call score of the fitted dose curve at least 0.9, where 1 is the maximum;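 note: VM7Luc4E2 breast cells given medium preincubated 2 h with S9-free microspheres; hits raise estrogen receptor luciferase signal so potencies reflect agonists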)
Outline: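 VM7Luc4E2 ER transactivation, luciferase bioluminescence after 24 h, using medium pre-incubated 2 h with S9-free alginate microspheres. Concentrations 0.002–200 uM; gain of signal fitted relative to 17beta-estradiol.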

[4] = CCTE_Deisenroth_AIME_384WELL_CTox_Inactive: Cytotoxicity Assessment (CTOX) in CCTE's 384-well Estrogen Receptor Transactivation Assay without AIME metabolic competence (metabolism negative), Deisenroth Lab (AID 2284039; active = hit-call score of the fitted dose curve at least 0.9, where 1 is the maximum;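 note: cell viability via live-cell protease substrate cleaved to fluorescent probe; cells exposed 24 h to medium preincubated 2 h with alginate-water beads without S9; loss of fluorescence signal means loss of viability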)
Outline: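 Fluorescent protease-substrate viability readout after 24 h exposure of VM7Luc4E2 cells to conditioned medium. Chemicals (0.002–200 uM) first sat 2 h over alginate-water beads, no S9. Data fitted bidirectionally, loss of signal meaning viability loss.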

[5] = target: Estrogen receptor (Homo sapiens) (UniProt P03372); experiment: CCTE_Deisenroth_AIME_384WELL_LUC_Shift: CCTE's 384-well Estrogen Receptor Transactivation Assay with AIME metabolic competence data shift (ERTA luciferase; difference in metabolism positive and negative), Deisenroth Lab (AID 2284041);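 note: shift is response with S9 minus without S9 so positive means metabolism raised ER signal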
Outline: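 Chemicals (0.002–200 uM, 10 points) pre-incubated 2 h with alginate-encapsulated induced male Sprague Dawley rat liver S9 or S9-free, then medium applied 24 h to VM7Luc4E2 cells; luciferase. Endpoint is per-concentration difference, S9-positive minus negative.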

[6] = CCTE_Shafer_MEA_dev_firing_rate_mean: CCTE's Neural Network Formation Assay for Mean Firing Rate, Shafer Lab (AID 2284031);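 for AC50: curve fitted for loss of firing so AC50 reflects decreased mean firing rate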
Outline: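 Steps: seed rat cortical cells (1.5 x 10^5/well) with laminin on PEI-coated MEA; dose day 0; record DIV 5/7/9/12, full media and compound exchange after DIV 5 and 9 recordings; compute well-mean firing rate AUC.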

[7] = CCTE_Shafer_MEA_dev_per_burst_spike_percent: CCTE's Neural Network Formation Assay for Percent of Spikes in a Burst, Shafer Lab (AID 2284032);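 for AC50: fitted as a decrease in burst spike percentage below DMSO baseline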
Outline: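 Value is trapezoidal AUC over recordings on days 5, 7, 9 and 12 of the well-mean fraction of spikes falling in single-electrode bursts; rat cortical cultures exposed continuously from plating, treatment renewed DIV 5 and 9, fitted downward against DMSO.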

[8] = CCTE_Shafer_MEA_dev_active_electrodes_number: CCTE's Neural Network Formation Assay for Number of Active Electrodes, Shafer Lab (AID 2284040; active = hit-call score of the fitted dose curve at least 0.9, where 1 is the maximum;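 for AC50: potency for loss of active electrodes versus DMSO so lower counts are hits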)
Outline: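 Counts electrodes per well firing at least 5 spikes/min, recorded on days 5, 7, 9 and 12 in rat cortical cultures dosed continuously from plating (treatment refreshed DIV 5, 9). Value is the area under the curve over recordings, fitted downward relative to DMSO.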

[9] = CCTE_Shafer_MEA_dev_burst_rate: CCTE's Neural Network Formation Assay for Burst Rate, Shafer Lab (AID 2284042);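 for AC50: potency for loss of burst rate below DMSO control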
Outline: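 Exposure ran continuously over 12 days of network development in rat cortical cultures, with compound refreshed during full media changes on DIV 5 and 9. Single-electrode bursts per recording time, well-mean over active electrodes, trapezoidal AUC across days 5–12, fitted downward relative to DMSO.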

[10] = CCTE_Shafer_MEA_dev_bursting_electrodes_number: CCTE's Neural Network Formation Assay for Number of Bursting Electrodes, Shafer Lab (AID 2284043; active = hit-call score of the fitted dose curve at least 0.9, where 1 is the maximum;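 for AC50: potency is for loss of bursting electrodes relative to DMSO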)
Outline: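 Rat cortical primary neurons, 48-well MEA, 16 electrodes/well; dosing DIV 0–12, re-dosed with full media change DIV 5, 9. Recordings DIV 5/7/9/12, AxIS adaptive spike detector; bursting electrode = ≥1 burst/2 min. AUC across days; loss of signal vs DMSO.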

[11] = CCTE_Shafer_MEA_dev_per_burst_interspike_interval: CCTE's Neural Network Formation Assay for Burst Interspike Interval, Shafer Lab (AID 2284044);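 for AC50: potency for a decrease of within-burst interspike interval below DMSO level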
Outline: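 Spontaneous activity of maturing rat cortical networks is recorded on DIV 5, 7, 9 and 12 under chronic compound exposure beginning at plating. Endpoint: burst interspike interval well-mean, collapsed into trapezoidal AUC and fitted in the negative direction relative to DMSO.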

[12] = CCTE_Shafer_MEA_dev_burst_duration_mean: CCTE's Neural Network Formation Assay for Mean Burst Duration, Shafer Lab (AID 2284045);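 for AC50: curve fitted for loss meaning shorter burst duration than DMSO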
Outline: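 Rat cortical cultures, 1.5 x 10^5 cells/well with laminin drop; continuous dosing days 0–12, media plus treatment refreshed DIV 5, 9. AxIS adaptive spike detection; mean single-electrode burst duration, AUC over four recordings, negative direction vs DMSO.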

[13] = CCTE_Shafer_MEA_dev_interburst_interval_mean: CCTE's Neural Network Formation Assay for Mean Interburst Interval, Shafer Lab (AID 2284046);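 note: well-mean interburst interval of bursting electrodes as AUC over four recording days; curve fitted for decrease in interburst interval relative to DMSO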
Outline: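 Primary rat cortical neurons on PEI-coated 48-well MEA plates (laminin added with cells at plating) (16 electrodes/well), exposed from plating day 0 with renewal at DIV 5 and 9. Mean inter-burst interval averaged over bursting electrodes, AUC across days 5, 7, 9, 12; DMSO baseline.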

[14] = CCTE_Shafer_MEA_dev_inter_network_spike_interval_mean: CCTE's Neural Network Formation Assay for Mean Inter-network Spike Interval, Shafer Lab (AID 2284047);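 for AC50: potency for a decrease in mean inter-network spike interval below DMSO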
Outline: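 Mean time between consecutive network-spike peaks, recorded extracellularly (adaptive spike detection) on DIV 5, 7, 9 and 12, summarized as trapezoidal AUC. Rat cortical cultures on MEAs dosed continuously days 0–12, re-dosed at feeds; loss-of-signal fit relative to DMSO.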

[15] = CCTE_Shafer_MEA_dev_network_spike_number: CCTE's Neural Network Formation Assay for Number of Network Spikes, Shafer Lab (AID 2284048);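 note: synchronized bursts across electrodes counted on days 5 7 9 12 and integrated as AUC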;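 for AC50: fit as a loss of signal meaning fewer network spikes than DMSO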
Outline: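 Rat cortical primary cultures on 48-well MEA (16 electrodes/well); continuous exposure DIV 0–12, full medium and treatment exchange DIV 5, 9. Readout: network spike count, AxIS adaptive detection, recordings DIV 5/7/9/12 collapsed to AUC; loss-of-signal fit, DMSO baseline.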

Measured: AC50

Chain of Estrogen receptor (Homo sapiens) (P03372 whole entry, looked up): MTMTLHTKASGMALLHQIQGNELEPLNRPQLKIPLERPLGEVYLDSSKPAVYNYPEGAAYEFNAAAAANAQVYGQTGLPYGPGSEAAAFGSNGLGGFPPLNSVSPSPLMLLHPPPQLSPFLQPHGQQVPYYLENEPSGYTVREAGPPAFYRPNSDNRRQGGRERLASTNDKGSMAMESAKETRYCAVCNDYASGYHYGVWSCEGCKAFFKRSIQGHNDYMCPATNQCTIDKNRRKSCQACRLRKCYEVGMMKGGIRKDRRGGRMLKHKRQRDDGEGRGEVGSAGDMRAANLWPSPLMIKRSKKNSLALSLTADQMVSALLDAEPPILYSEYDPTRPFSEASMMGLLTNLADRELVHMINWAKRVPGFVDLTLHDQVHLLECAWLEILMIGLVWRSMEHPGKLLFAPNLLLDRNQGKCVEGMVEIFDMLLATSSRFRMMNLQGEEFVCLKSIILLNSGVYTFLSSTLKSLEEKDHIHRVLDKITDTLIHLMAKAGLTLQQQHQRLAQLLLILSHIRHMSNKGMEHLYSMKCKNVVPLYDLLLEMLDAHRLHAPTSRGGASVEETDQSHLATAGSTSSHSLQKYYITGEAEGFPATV

O=[N+]([O-])c1ccccc1
inactive: [1] | [2] | [3] | [4] | [5]

ClC(Cl)c1ccccc1
inactive: [1] | [2] | [3] | [4] | [5]

OCC1CO1 (stereo not given)
inactive: [1] | [2] | [3] | [4] | [5]

COC(N)=O
inactive: [1] | [3] | [5]

OCC(F)(F)OC(F)(F)C(F)(F)OC(F)(F)C(F)(F)OC(F)(F)F
not listed: [1] | [2] | [3] | [4] | [5]
inactive: all other assays above

O=C(O)C(F)(F)C(F)(F)C(=O)O
not listed: [1] | [2] | [3] | [4] | [5]
inactive: all other assays above

O=C(O)C(F)(F)OC(F)(F)C(F)(F)OC(F)(F)F
not listed: [1] | [2] | [3] | [4] | [5] | [10]
inactive: all other assays above

O=C(O)C(F)(OC(F)(F)C(F)(F)C(F)(F)F)C(F)(F)F (stereo not given)
active: [9] 11.7 µM | [15] 0.402 µM
inactive: [6] | [7] | [8] | [9] | [10] | [11] | [12] | [13] | [14] | [15]

CCCCOCCOP(=O)(OCCOCCCC)OCCOCCCC
inactive: [5]

O=c1ssc(Cl)c1Cl
inactive: [1] | [3] | [5]

CCCN(CCC)c1c([N+](=O)[O-])cc(C(C)C)cc1[N+](=O)[O-]
inactive: [3] | [4] | [5]
active: [1] 13.3 µM

CCCCC(CC)COC(=O)c1c(Br)c(Br)c(Br)c(Br)c1C(=O)OCC(CC)CCCC (stereo not given)
not listed: [1] | [2] | [3] | [4] | [5]
inactive: all other assays above

OCC(F)(F)OC(F)(F)C(F)(F)OC(F)(F)C(F)(F)OC(F)(F)CO
not listed: [1] | [2] | [3] | [4] | [5]
inactive: all other assays above

CC(O)C(F)(F)C(F)(F)F (stereo not given)
not listed: [1] | [2] | [3] | [4] | [5]
inactive: all other assays above

Nc1cc2c3c(c1)C(c1ccccc1)=N[C@@H](NC(=O)c1cccnc1)C(=O)N3CC2
active: [5] 39.4 µM
inactive: [1] | [2] | [3]

C=CC(=O)OCC(F)(F)C(F)F
active: [7] 5.66 µM | [8] 4.45 µM | [10] 4.87 µM | [11] 2.98 µM | [12] 8.76 µM | [13] 8.7 µM
inactive: [6] | [9] | [14] | [15]

CCOP(=S)(OCC)SCSCC
inactive: [6] | [7] | [9] | [11] | [12] | [13] | [14] | [15]
active: [7] 74.7 µM | [8] 81.3 µM and 23.2 µM | [10] 76.1 µM and 23.1 µM | [13] 50 µM

O=P1(N(CCCl)CCCl)NCCCO1 (stereo not given)
not listed: [1] | [2] | [3] | [4] | [5]
inactive: all other assays above

CC(C)(C)OOC(C)(C)C
inactive: [1] | [2] | [3] | [5]

Cc1cccc(N)c1
inactive: [1] | [3] | [4] | [5]

CCOS(=O)(=O)OCC
inactive: [1] | [3] | [4] | [5]

CO/N=C(/C(=O)OC)c1ccccc1COc1ccccc1C
active: [6] 1 µM | [7] 0.639 µM | [8] 0.857 µM | [9] 0.403 µM | [10] 0.857 µM | [11] 2.25 µM | [12] 0.863 µM | [13] 0.939 µM | [14] 0.712 µM | [15] 0.474 µM

OCC(F)(F)OC(F)(F)C(F)(F)OC(F)(F)CO
not listed: [1] | [2] | [3] | [4] | [5]
inactive: all other assays above

O=P(Oc1ccccc1)(Oc1ccccc1)Oc1ccccc1
not listed: [1] | [2] | [3] | [4] | [5]
inactive: all other assays above

c1nc[nH]n1
inactive: [1] | [3] | [4] | [5]

CCCCOCC1CO1 (stereo not given)
active: [1] 77.3 µM | [3] 19.9 µM | [5] 8.76 µM
inactive: [2]

c1cc2c3c(cccc3c1)CC2
not listed: [1] | [2] | [3] | [4] | [5]
inactive: all other assays above

O=C(O)C(F)(F)OC(F)(F)C(F)(F)OC(F)(F)C(=O)O
not listed: [1] | [2] | [3] | [4] | [5]
inactive: all other assays above

O=S(=O)(c1ccc(O)cc1)c1ccc(O)cc1
not listed: [1] | [2] | [3] | [4] | [5]
inactive: all other assays above

O=C(O)C=CC(F)(C(F)(F)F)C(F)(F)F
inactive: [6] | [7] | [9] | [11] | [12] | [13] | [14] | [15]

O=C(O)CF
inactive: [1] | [3] | [4] | [5]

Reference: PubChem BioAssay (EPA / NIEHS)
